The record followed here is publication PMC4336329 (PLoS ONE, 2015).

Structures are written as SMILES. Out of some 310,000 compounds screened, about 14,000 (4.5%) showed an effect of 50% or more. The effect is printed as a negative number. The sample as a whole holds a higher share of strong results than the screen did.
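Note: peak tail current of the secondary pulse compared with the same well before compound.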

The assay deals with human ether-à-go-go-related gene (hERG) potassium channel (human, UniProt Q12809). The assay is described as follows: primary screen, population patch clamp on CHO cells stably expressing hERG; higher = less effect of the substance.
Sequence of human ether-à-go-go-related gene (hERG) potassium channel (Q12809 whole entry, looked up): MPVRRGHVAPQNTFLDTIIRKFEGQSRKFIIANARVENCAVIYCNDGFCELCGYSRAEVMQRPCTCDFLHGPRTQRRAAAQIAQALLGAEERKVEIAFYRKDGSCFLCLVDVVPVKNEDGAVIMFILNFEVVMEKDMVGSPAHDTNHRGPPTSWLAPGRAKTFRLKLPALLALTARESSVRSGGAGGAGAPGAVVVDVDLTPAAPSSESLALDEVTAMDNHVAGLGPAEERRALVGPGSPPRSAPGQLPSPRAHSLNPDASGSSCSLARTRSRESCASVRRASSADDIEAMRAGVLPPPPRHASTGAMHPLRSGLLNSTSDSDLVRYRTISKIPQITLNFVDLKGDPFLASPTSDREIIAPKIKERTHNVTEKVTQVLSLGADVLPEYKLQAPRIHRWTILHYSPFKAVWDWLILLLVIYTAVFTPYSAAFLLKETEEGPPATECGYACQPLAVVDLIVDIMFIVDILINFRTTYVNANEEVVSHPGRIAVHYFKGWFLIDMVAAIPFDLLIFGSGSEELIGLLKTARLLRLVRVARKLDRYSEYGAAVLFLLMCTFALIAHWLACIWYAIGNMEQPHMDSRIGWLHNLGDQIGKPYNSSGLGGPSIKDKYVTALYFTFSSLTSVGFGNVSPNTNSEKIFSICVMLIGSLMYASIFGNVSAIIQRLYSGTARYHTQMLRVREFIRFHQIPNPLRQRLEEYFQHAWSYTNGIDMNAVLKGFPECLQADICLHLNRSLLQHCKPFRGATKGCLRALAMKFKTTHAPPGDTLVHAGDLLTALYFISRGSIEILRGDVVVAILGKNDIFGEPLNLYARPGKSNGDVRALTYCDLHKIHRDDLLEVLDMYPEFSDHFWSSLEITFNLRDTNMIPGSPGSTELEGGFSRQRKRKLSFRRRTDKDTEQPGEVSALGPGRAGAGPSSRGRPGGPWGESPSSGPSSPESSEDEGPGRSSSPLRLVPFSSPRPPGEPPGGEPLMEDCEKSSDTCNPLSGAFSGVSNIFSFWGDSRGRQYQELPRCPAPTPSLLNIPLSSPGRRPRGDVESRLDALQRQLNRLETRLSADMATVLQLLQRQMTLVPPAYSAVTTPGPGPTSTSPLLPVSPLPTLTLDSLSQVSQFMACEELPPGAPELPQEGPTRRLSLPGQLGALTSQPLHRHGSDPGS
For the compound `O=C(Nc1cc2c(oc1=O)CCCC2=O)c1cccc(Cl)c1`, the “hERG current change (%, negative = inhibition) at 10uM” value came out at 4.61%.
Next, `Cc1ccc(S(=O)(=O)N(C)CCCC(=O)Nc2ccc(F)cc2)cc1`: -30.1%.
Take `Cc1ccc(C(C)C)c(OCC(O)CN2CCN(CCO)CC2)c1.Cl` (centres unmarked): the “hERG current change (%, negative = inhibition) at 10uM” value is recorded as -13.9%.
Under `Cn1c2ccccc2c2cnn(CC(=O)NCCCN3CCN(c4ccccc4F)CC3)c(=O)c21` stands -76.3%; under `COC(=O)c1c(C)oc2cc(Br)c(OCC(=O)C(C)(C)C)cc12`, 6.12%; under `O=C(CCn1nc(-c2ccccc2)ccc1=O)N1CCCC1`, -45%.
Under `COc1cccc(CNC(=O)c2nnn(CC(=O)Nc3ccc(C)c(C)c3)c2N)c1` stands 1.8%; under `O=C(C[n+]1cc(-c2ccc(Br)cc2)n2c1CCCCC2)c1ccccc1.[Br-]`, -9.11%.
Next, `COc1ccc(C(Nc2cccc([N+](=O)[O-])c2)P(=O)(OC(C)C)OC(C)C)cc1` (centres unmarked): -31.5%.
`COc1cc(NS(C)(=O)=O)ccc1Nc1c2ccccc2nc2ccccc12.Cl`: the “hERG current change (%, negative = inhibition) at 10uM” value was -67.7%.
Under `COC(=O)/C(=C\Nc1ccc(Cl)cc1Cl)NC(=O)c1ccccc1` stands -4.83%; under `CCn1cc(C(=O)NCC2CCCO2)c(=O)c2cc(S(=O)(=O)N3CCC(C)CC3)ccc21` (centres unmarked), -28.1%.
Under `COC(=O)C1=C(C(=O)OC)C(c2cc([N+](=O)[O-])ccc2O)c2sc(=O)[nH]c2S1` (centres unmarked) stands 1.28%.
Next, `COc1ccc(Cl)cc1NC(=O)CN(C)C(=O)c1ccc(N2CCCCCC2)c([N+](=O)[O-])c1`: 5.32%; `CCOc1ccc(C2C3=C(CC(C)(C)CC3=O)N(CC(=O)O)C3=C2C(=O)CC(C)(C)C3)cc1OCC`: 5.47%.
On to `Cc1cccc(C)c1NC(=O)N1CCCC1C(=O)Nc1ccc(-n2cnnn2)cc1` (centres unmarked), for which the “hERG current change (%, negative = inhibition) at 10uM” value is listed as -35.8%.
Next, `CS(=O)(=O)CCC(C(=O)n1nnc2ccccc21)N1C(=O)c2ccccc2C1=O` (centres unmarked): -3.22%; `CN(C)CCCN(C(=O)c1ccc(S(=O)(=O)N2CCCCCC2)cc1)c1nc2cc3c(cc2s1)OCCO3.Cl`: -59.7%; `Cl.N#C/C=C/N1CCN(Cc2ccc3c(c2)OCO3)CC1`: 1.29%.
Next, `C/C(=N\NC(=O)c1nonc1N)c1cccs1`: 4.26%; `O=C1C(Cl)=C(N2CCOCC2)C(=O)N1c1ccc(Br)cc1`: 14.8%; `COC(=O)c1[nH]c2cc(OC)ccc2c1NC(=O)c1c(F)cccc1F`: 2.79%.
Under `COc1ccc(CCNC(=S)N(C)C)cc1OC` stands 32.8%; under `CCC1(C)CC(C(N)=S)CCO1` (centres unmarked), 27.4%; under `CCc1cccc(OCCOCCN2CCCC2)c1.O=C(O)C(=O)O`, -46.1%.
As for `COc1ccc(S(=O)(=O)N(CC(=O)Nc2ccccc2C(=O)N2CCOCC2)c2ccc(F)cc2)cc1`, the “hERG current change (%, negative = inhibition) at 10uM” value was -57%.
As for `OC(COc1ccc(CNCc2cccnc2)cc1)CN1CCc2ccccc2C1` (centres unmarked), the “hERG current change (%, negative = inhibition) at 10uM” value is listed as -13.5%.
Under `COc1ccc(C(=O)N/C(=C\c2ccccc2)C(=O)Nc2ccccc2C(=O)O)cc1` stands 11.3%.
Under `N#C/C(=C\c1ccc([N+](=O)[O-])cc1)C(=O)NCCCn1ccnc1` stands -59.5%; under `CC1(C)CCCC(C)(C)N1CC(O)COCCOc1ccc(Br)cc1.Cl` (centres unmarked), -67.5%; under `CC1CC(C)CN(CCCNC(=O)Cn2ncn3cccc3c2=O)C1` (centres unmarked), -3.29%.
Under `Cc1nc(C(C)NC(=O)CCc2nnc(-c3ccsc3)o2)cs1` (centres unmarked) stands 15.8%.
As to `NS(=O)(=O)c1ccc(CCNC(=O)C2CCN(c3ncnc4c3nc3n4CCCCC3)CC2)cc1`, the “hERG current change (%, negative = inhibition) at 10uM” value is on record as 9.07%.
As for `Cc1ccccc1C(C(=O)NC1CCCCC1)N(C(=O)CNC(=O)c1ccco1)c1cccnc1` (centres unmarked), the “hERG current change (%, negative = inhibition) at 10uM” value turned out to be 6.3%.
Next, `C=CCc1ccc(OC)c(OC)c1`: 23.8%.
Under `Cc1ccc(C2Nc3ccccc3C(=O)N2Cc2ccco2)cc1` (centres unmarked) stands -32.5%; under `CN(Cc1cn[nH]c1-c1cc2ccccc2o1)CC1CCOCC1`, -66.4%.
Next, `COc1ccc(NC(=O)CC2C(=O)N(c3cccc(OC)c3)C(=O)N2C2CCCCC2)cc1` (centres unmarked): 13.4%.
`CC1c2cccn2CCN1S(=O)(=O)c1ccccc1` (centres unmarked): the “hERG current change (%, negative = inhibition) at 10uM” value was 5.9%.
Turning to `O=C(Nc1cccc(S(=O)(=O)N2CCCCC2)c1)Nc1ccc(Cl)cc1Cl`, the “hERG current change (%, negative = inhibition) at 10uM” value is listed as 7.77%.
Next, `Cc1ccc(C(=O)C2CCN(CC(=O)NCc3ccc(F)cc3)CC2)cc1`: -53.3%.
As to `CCOC(=O)C1(Cc2ccccc2)CCCN(Cc2ccc(OCC)c(CO)c2)C1` (centres unmarked), the “hERG current change (%, negative = inhibition) at 10uM” value is given as -52.3%.
For `CCOC(=O)N1CCN(/C=C(\C#N)c2nc3ccccc3s2)CC1`, the “hERG current change (%, negative = inhibition) at 10uM” value is given as -58.5%.
Next, `CCCCc1noc2c1/C(=N\O)CC(c1ccccc1)C2` (centres unmarked): 7.26%; `CN1CCC(N(C)c2nc(-c3ccccc3)nc3ccccc23)CC1`: -70.4%; `COC(=O)CN(C#N)c1nc(NCc2ccccc2)nc(OC)n1`: -1.33%.
Under `COc1ccc(NC(=O)CS(=O)CC(=O)Nc2ccc(OC)c(OC)c2)cc1` (centres unmarked) stands 10.9%; under `CCOC(=O)N1CCN(C(=O)c2nc3ccccc3s2)CC1`, -0.815%; under `N#Cc1ccc(C(=O)Nc2ccc(S(=O)(=O)NC3=NCCCCC3)cc2)cc1`, -1.54%.
Next, `N#Cc1c(N(CCO)CCO)nc(N)c2c(N)nc3c(c12)CC(=O)N3CC1CCCO1` (centres unmarked): 10%; `O=C(NCc1ccncc1)C1CCCN(S(=O)(=O)c2cc(Cl)ccc2Cl)C1` (centres unmarked): -61.2%.
Take `O=C(O)Cc1ccc(C(=O)c2cccs2)s1`: the “hERG current change (%, negative = inhibition) at 10uM” value was 11.8%.
Under `COc1ccc(OCC(=O)Nc2ccc(N3CCN(C(=O)c4ccco4)CC3)cc2)cc1` stands 0.974%; under `CCCN1CCN(C(=O)c2oc3ccccc3c2NC(=O)COc2ccc(OC)cc2)CC1`, -79.5%.
As for `O=C(Cn1c(=O)c2sccc2n(Cc2ccc([N+](=O)[O-])cc2)c1=O)NCCc1ccccc1`, the “hERG current change (%, negative = inhibition) at 10uM” value worked out at -49%.
Next, `Cc1ccc(OCCn2cc(/C=N/NC(=O)c3ccncc3)c3ccccc32)cc1`: -7.64%.
Next, `O=C(CN1CCCN(S(=O)(=O)c2ccc(Br)s2)CC1)Nc1ccc(Cl)cc1`: -28.7%.
For the compound `Cc1ccc2[nH]c3c(=O)n(CC(=O)NCCCN4CCN(c5ccc(F)cc5)CC4)ncc3c2c1`, the “hERG current change (%, negative = inhibition) at 10uM” value was 14.8%.
Turning to `Cc1ccccc1N1CCN(C2CCCN(C(=O)c3cc(C(C)C)[nH]n3)C2)CC1` (centres unmarked), the “hERG current change (%, negative = inhibition) at 10uM” value is on record as -61.2%.
Next, `CCCCOC(=O)Cn1c(=N)n(CCC)c2ccccc21.Cl`: -31.5%.
Next, `CN(C(=O)Nc1ccccc1)C1CCCCC1`: 10.2%; `COCc1ccc(CN2CCCC(C(=O)c3sccc3C)C2)o1` (centres unmarked): 5.56%; `COC(=O)c1ccc(N2CCOCC2)c(NC(=O)c2cccs2)c1`: -5.27%.
Under `COc1ccc(CNc2ncc(-c3ccccc3)n2C)c(OC)c1OC.O=C(O)C(=O)O` stands -44.1%; under `CCCc1cc(C(=O)N2CCCC(N3CCN(c4ccccc4C)CC3)C2)n(C)n1` (centres unmarked), -35.8%; under `[N-]=[N+]=CC(=O)OC[C@H](N)C(=O)O`, 10.8%.
As to `Cl.O=C(c1ccco1)N1CCN(Cc2nnnn2CC2CCCO2)CC1` (centres unmarked), the “hERG current change (%, negative = inhibition) at 10uM” value was determined as -3.16%.
Next, `O=S(=O)(NC1CCCCCC1)c1cccc2cccnc12`: 5.29%; `Cc1ccc(CNC(=O)c2cc3c(-c4ccc(Cl)cc4)nn(C)c3s2)o1`: -8.27%; `O=C(c1cc2ccccc2o1)N1CCCC1`: 10.8%.
Next, `CCOC(=O)c1c(C)[nH]c(C)c1S(=O)(=O)N(C)CC(=O)Nc1cc(C)ccc1OC`: -24.7%; `COc1ccc(N(C(C)=O)S(=O)(=O)c2cccs2)cc1`: 7.03%.
Turning to `COc1ccc(Nc2nc(-c3cccs3)nc3ccccc23)cc1S(=O)(=O)N1CCOCC1`, the “hERG current change (%, negative = inhibition) at 10uM” value came to -17.5%.
`CN(c1ccccc1)C(c1ccc(F)cc1)c1nnnn1CC1CCCO1.Cl` (centres unmarked): the “hERG current change (%, negative = inhibition) at 10uM” value is recorded as -14.1%.
Under `CC(C(=O)NC1CCCCC1)N1CCN(S(=O)(=O)c2cccs2)CC1` (centres unmarked) stands -9.2%; under `Cc1cc(=O)oc2c(C)c(OCC(=O)N3CCN(c4ccc(F)cc4)CC3)ccc12`, -65.9%.
Turning to `O=C(O)CC1SC(=O)N(Cc2ccccc2)C1=O` (centres unmarked), the “hERG current change (%, negative = inhibition) at 10uM” value is 21%.
In the case of `Cc1nonc1OC(C)CNc1ccc([N+](=O)[O-])cc1` (centres unmarked), the “hERG current change (%, negative = inhibition) at 10uM” value is listed as -58.7%.
Consider `CC(C)C[C@@H](CO)N1CCN(CC(C)C)CCC1=O`, for which the “hERG current change (%, negative = inhibition) at 10uM” value came to 4.64%.
Take `CCOc1ccc(C(C(=O)Nc2ccc(F)cc2)N(C(=O)Cn2nnc3ccccc32)C2CC2)cc1` (centres unmarked): the “hERG current change (%, negative = inhibition) at 10uM” value is -50.3%.
With `CC(=O)c1cccc(NC(=S)NC(=O)c2cccc(Cl)c2)c1`, the “hERG current change (%, negative = inhibition) at 10uM” value is listed as -3.58%.
Next, `CN(C)S(=O)(=O)c1cccc(NC(=O)COC(=O)CCC(=O)c2ccc(F)cc2)c1`: -36%.
Under `COc1cc2nc(CN(CCC(C)C)Cc3nc4cc(OC)c(OC)cc4c(=O)[nH]3)[nH]c(=O)c2cc1OC` stands -2.68%; under `COC(=O)c1[nH]c2ccc(Br)cc2c1NC(=O)CN1CCCc2ccccc21`, -4.4%; under `COc1ccc(NC(=O)c2cccc3c2C(=O)N(CC2CCCO2)C3)cc1OC` (centres unmarked), -17.9%.
Under `O=C(NCC(=O)N1CCN(c2ccccc2O)CC1)c1cccs1` stands 3.84%.
Regarding `CN(C)C(=O)c1cc(C(=O)c2ccc(F)cc2F)c[nH]1`, the “hERG current change (%, negative = inhibition) at 10uM” value worked out at 14.6%.
Next, `CCN(CC(=O)NCc1ccc(Cl)cc1)C(=O)COc1ccc(Cl)cc1Br`: -67.7%.
Under `COc1cccc(C(=O)N2CCC(C(=O)NCc3ccco3)CC2)c1` stands -14.9%.
